The source of these data is PubChem BioAssay (Tox21).

Inconclusive results are not listed. Activity calls are given as the source filed them. Unless noted, calls follow the shape of the dose curve; as a rule, active = well fitted curve in the direction sought with a large enough effect in the repeat runs; inconclusive = weak or mixed curves; inactive = no such curve, though single readings can be large; an effect the other way counts as inactive or inconclusive.

Assay [1] is described as follows: qHTS assay to identify aromatase inhibitors - cell viability counter screen (AID 743084;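 also: cells stimulated with testosterone during compound exposure; nearly all actives have a fitted effect of over 55% in size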). (In general: In qHTS, concentration-response curves come from the screen itself.)
In assay [2] the target is Aryl hydrocarbon receptor (Homo sapiens) (UniProt P35869). Put plainly: qHTS assay to identify small molecule that activate the aryl hydrocarbon receptor (AhR) signaling pathway (AID 743085).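 Also: HG2L7.5c1 human HepG2 liver cells with stably integrated DRE-driven firefly reporter; series mostly up to about 70 µM; nearly all actives have a fitted effect of over 15% in size.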 A digest of the protocol:
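Stably transfected human liver carcinoma cells (HG2L7.5c1; 20 DRE-firefly luciferase) were incubated 5 h, dosed, and kept 24 h at 37C. Agonism was scored from increased luciferase luminescence.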

The nature of assay [3]: qHTS assay to identify small molecule that activate the aryl hydrocarbon receptor (AhR) signaling pathway - cell viability counter screen (AID 743086).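 Also: HepG2 liver cells carrying the AhR DRE luciferase reporter; series mostly up to about 70 µM; nearly all actives have a fitted effect of over 45% in size.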 In short, it runs like this:
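Cytotoxicity counter screen: CellTiter-Fluor signal (30 min, 37 C) in 4000 HepG2 cells/well carrying the DRE-luciferase reporter, following 24 h compound exposure at 37 C.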

For assay [4], the target named is Peroxisome proliferator-activated receptor gamma (Homo sapiens) (UniProt P37231). Put plainly: qHTS assay to identify small molecule agonists of the peroxisome proliferator-activated receptor gamma (PPARg) signaling pathway (AID 743094; active = well fitted activation curve with a large enough effect in the signal ratio in the repeat runs, not every such curve was filed as active; the % refers to the signal ratio). In short, it runs like this:
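Beta-lactamase FRET fluorescence was the read-out after a 1 h room-temperature substrate step, following 17 h compound treatment at 37C of HEK293H cells expressing a UAS-driven bla reporter responsive to PPARg.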

A short description of assay [5]: qHTS assay to identify small molecule antagonists of the peroxisome proliferator-activated receptor gamma (PPARg) signaling pathway - cell viability counter screen (AID 743194). Also: nearly all actives have a fitted effect of over 55% in size. Also: potency is read from the fitted curve at half-maximal effect. The settings on record: Potency: co-treated with 50 nM rosiglitazone. In short, it runs like this: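 Viability was measured as CellTiter-Glo luminescence in GeneBLAzer PPARg UAS-bla HEK293H cells. These cells had been exposed 17 h at 37 C to compounds together with rosiglitazone at 50 nM final, with the beta-lactamase readout taken in the same wells.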

Assay [6] can be described thus: qHTS assay for small molecule agonists of the antioxidant response element (ARE) signaling pathway (AID 743202; active = well fitted activation curve with a large enough effect in the signal ratio in the repeat runs, not every such curve was filed as active; the % refers to the signal ratio; also: potency is read from the fitted curve at half-maximal effect). In short, it runs like this:
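An ARE-responsive beta-lactamase gene stably integrated in HepG2 cells serves as reporter. After 5 h plating and 16 h compound incubation at 37 C, fluorescence of the B/G FRET substrate was measured.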

Assay [7] can be described thus: qHTS assay for small molecule agonists of the antioxidant response element (ARE) signaling pathway - cell viability counter screen (AID 743203; calls by dose curve; also: nearly all actives have a fitted effect of over 55% in size; also: potency is read from the fitted curve at half-maximal effect). In short, it runs like this:
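HepG2 cells carrying ARE-driven beta-lactamase; 2,000 cells/well; 5 hrs plating; compound pinned from DMSO; 16 hrs 37C/5% CO2; CellTiter-Glo added; 30 min RT; luminescence.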

Assay [8] can be described thus: qHTS assay for small molecule activators of the heat shock response signaling pathway (AID 743210; active = well fitted activation curve with a large enough effect in the signal ratio in the repeat runs, with a control signal flat, not every such curve was filed as active; the % refers to the signal ratio;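 also: HeLa cells with beta-lactamase reporter driven by heat shock elements; series mostly up to about 63 µM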). In short, it runs like this: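 In HSE-bla HeLa cells, 5 h compound incubation (37 C) precedes addition of LiveBLAzer B/G substrate; after 2.5 h at room temperature, fluorescence intensity indicates reporter induction.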
Assay [9] can be described thus: qHTS assay to identify small molecule agonists of the peroxisome proliferator-activated receptor delta (PPARd) signaling pathway - cell viability counter screen (AID 743211). Also: nearly all actives have a fitted effect of over 55% in size. A digest of the protocol: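 In the same wells used for beta-lactamase reporter measurement, cytotoxicity is scored by CellTiter-Glo. HEK293H PPARd-bla cells receive compound for 17 h at 37C following a 5 h settling period.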

Assay [10] deals with Peroxisome proliferator-activated receptor delta (Homo sapiens) (UniProt Q03181). Briefly: qHTS assay to identify small molecule agonists of the peroxisome proliferator-activated receptor delta (PPARd) signaling pathway (AID 743212; calls by dose curve). In short, it runs like this: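 HEK293H UAS-bla reporter cells, human PPARd system; compounds delivered in DMSO after 5 h plating, then at 37 C. Beta-lactamase FRET read, 2 h RT substrate step.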
Chain of Peroxisome proliferator-activated receptor delta (Homo sapiens) (Q03181 whole entry, looked up): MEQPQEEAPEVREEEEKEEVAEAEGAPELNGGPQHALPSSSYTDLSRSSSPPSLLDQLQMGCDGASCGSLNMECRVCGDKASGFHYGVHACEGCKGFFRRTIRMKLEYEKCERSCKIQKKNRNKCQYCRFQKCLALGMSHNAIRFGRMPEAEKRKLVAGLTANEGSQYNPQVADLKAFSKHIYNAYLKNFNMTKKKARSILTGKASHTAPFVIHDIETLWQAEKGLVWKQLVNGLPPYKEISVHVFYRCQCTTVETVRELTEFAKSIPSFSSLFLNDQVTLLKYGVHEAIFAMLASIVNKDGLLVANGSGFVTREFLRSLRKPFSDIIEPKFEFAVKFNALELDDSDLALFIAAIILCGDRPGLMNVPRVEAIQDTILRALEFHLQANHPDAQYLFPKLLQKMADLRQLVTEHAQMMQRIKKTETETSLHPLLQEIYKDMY

A short description of assay [11]: qHTS assay to identify small molecule antagonists of the peroxisome proliferator-activated receptor delta (PPARd) signaling pathway - cell viability counter screen (AID 743213). Also: nearly all actives have a fitted effect of over 50% in size. A digest of the protocol:
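In this counter screen, HEK293H cells carrying a UAS-beta-lactamase reporter are co-treated with test compounds and 300 nM L165041 (final) for 17 h at 37 C; cell viability is quantified by CellTiter-Glo luminescence.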

Assay [12] in a line: qHTS assay to identify small molecule agonists of the farnesoid-X-receptor (FXR) signaling pathway - cell viability counter screen (AID 743218). Also: nearly all actives have a fitted effect of over 45% in size. Also: potency is read from the fitted curve at half-maximal effect. In short, it runs like this: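 HEK 293T FXR-bla cells; 5 h pre-incubation, 16 h compound exposure at 37 C; LiveBLAzer substrate 2 h RT, then CellTiter-Glo 30 min RT, luminescence.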
Assay [13] can be described thus: qHTS assay to identify small molecule antagonists of the farnesoid-X-receptor (FXR) signaling pathway - cell viability counter screen (AID 743221; active = well fitted cell-killing curve with a large enough effect in the repeat runs, not every such curve was filed as active; also: nearly all actives have a fitted effect of over 50% in size; also: potency is read from the fitted curve at half-maximal effect). A digest of the protocol: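 Here viability was scored by luminescence after CellTiter-Glo addition to wells already read for beta-lactamase. Prior treatment: compound plus CDCA (50 uM final), 16 h, 37 C, HEK 293T FXR-bla cells.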

Assay [14] has as its target Vitamin D3 receptor (Homo sapiens) (UniProt P11473). Put plainly: qHTS assay to identify small molecule antagonists of the vitamin D receptor (VDR) signaling pathway (AID 743223; active = well fitted inhibition curve with a large enough effect in the signal ratio in the repeat runs, not every such curve was filed as active; the % refers to the signal ratio). A digest of the protocol: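 Inhibition of agonist-driven VDR signalling is scored in VDR-bla cells: 3 nM final 1alpha,25-dihydroxyvitamin D3 plus compound, 16 h at 37C, then beta-lactamase detection by FRET substrate fluorescence after 2 h.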

The nature of assay [15]: qHTS assay for small molecule activators of the heat shock response signaling pathway - cell viability counter screen (AID 743209). Also: nearly all actives have a fitted effect of over 50% in size. Also: potency is read from the fitted curve at half-maximal effect. In short, it runs like this: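 Luminescence from CellTiter-Glo, added after the beta-lactamase FRET read, gave the viability signal. Cells were HSE-bla HeLa treated with DMSO-dissolved compounds for 5 h at 37 C following overnight plating.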

The target in assay [16] is Peroxisome proliferator-activated receptor delta (Homo sapiens) (UniProt Q03181). Put plainly: qHTS assay to identify small molecule antagonists of the peroxisome proliferator-activated receptor delta (PPARd) signaling pathway (AID 743215; active = well fitted inhibition curve with a large enough effect in the signal ratio in the repeat runs, not every such curve was filed as active; the % refers to the signal ratio;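 also: cells stimulated with agonist L165041 at 300 nM final during compound exposure; series mostly up to about 62 µM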). In short, it runs like this: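 Read-out is beta-lactamase FRET fluorescence, measured 2 h after substrate addition at room temperature. Beforehand, UAS-bla HEK293H cells carrying the PPARd reporter were exposed to compounds with L165041 at 300 nM final for 17 h at 37 C.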

Assay [17] deals with Peroxisome proliferator-activated receptor gamma (Homo sapiens) (UniProt P37231). Put plainly: qHTS assay to identify small molecule antagonists of the peroxisome proliferator-activated receptor gamma (PPARg) signaling pathway (AID 743191; calls by dose curve; also: series mostly up to about 63 µM; nearly all actives have a fitted effect of over 30% in size). In short, it runs like this: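 Beta-lactamase reporter under UAS control in HEK293H PPARg-bla cells; compound treatment 17 h at 37C. Read-out: fluorescence intensity after 1 h room-temperature incubation with LiveBLAzer B/G FRET substrate.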
Chain of Peroxisome proliferator-activated receptor gamma (Homo sapiens) (P37231 whole entry, looked up): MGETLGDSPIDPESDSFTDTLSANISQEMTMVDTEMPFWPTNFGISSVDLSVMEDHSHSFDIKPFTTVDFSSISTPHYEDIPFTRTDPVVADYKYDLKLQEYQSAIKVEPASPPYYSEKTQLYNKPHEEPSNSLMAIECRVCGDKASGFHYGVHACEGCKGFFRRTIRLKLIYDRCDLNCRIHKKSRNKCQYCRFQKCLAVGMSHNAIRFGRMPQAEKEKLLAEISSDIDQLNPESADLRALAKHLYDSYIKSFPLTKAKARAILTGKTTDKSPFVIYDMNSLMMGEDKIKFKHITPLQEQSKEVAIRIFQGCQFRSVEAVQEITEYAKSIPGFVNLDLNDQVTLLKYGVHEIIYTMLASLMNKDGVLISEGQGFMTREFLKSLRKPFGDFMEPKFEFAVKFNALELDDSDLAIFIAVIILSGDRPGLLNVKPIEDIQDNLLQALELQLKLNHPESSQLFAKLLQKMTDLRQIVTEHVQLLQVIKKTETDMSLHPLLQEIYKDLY

Assay [18] has as its target Vitamin D3 receptor (Homo sapiens) (UniProt P11473). Put plainly: qHTS assay to identify small molecule agonists of the vitamin D receptor (VDR) signaling pathway (AID 743222; calls by dose curve). In short, it runs like this:
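VDR-bla cells, 2,000/well; 4 h preincubation 37C; cpd (DMSO) 16 h; LiveBLAzer B/G substrate 2 h RT; fluorescence intensity read.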

The target in assay [19] is Bile acid receptor (Homo sapiens) (UniProt Q96RI1). Briefly: qHTS assay to identify small molecule antagonists of the farnesoid-X-receptor (FXR) signaling pathway (AID 743217; active = well fitted inhibition curve with a large enough effect in the signal ratio in the repeat runs, not every such curve was filed as active; the % refers to the signal ratio). A digest of the protocol:
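HEK 293T FXR-UAS-bla, 5000 cells/well; compound + CDCA 50 uM final; 16 h, 37 °C; B/G FRET substrate 2 h RT; fluorescence.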

Assay [20] shares this target. Briefly: qHTS assay to identify small molecule agonists of the farnesoid-X-receptor (FXR) signaling pathway (AID 743220; active = well fitted activation curve with a large enough effect in the signal ratio in the repeat runs, not every such curve was filed as active; the % refers to the signal ratio). A digest of the protocol:
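Beta-lactamase reporter under UAS control in GeneBLAzer FXR HEK 293T cells (5000/well) measured with LiveBLAzer FRET substrate after 2 h at room temperature. Compound exposure lasted 16 h at 37C.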

Chain of Vitamin D3 receptor (Homo sapiens) (P11473 whole entry, looked up): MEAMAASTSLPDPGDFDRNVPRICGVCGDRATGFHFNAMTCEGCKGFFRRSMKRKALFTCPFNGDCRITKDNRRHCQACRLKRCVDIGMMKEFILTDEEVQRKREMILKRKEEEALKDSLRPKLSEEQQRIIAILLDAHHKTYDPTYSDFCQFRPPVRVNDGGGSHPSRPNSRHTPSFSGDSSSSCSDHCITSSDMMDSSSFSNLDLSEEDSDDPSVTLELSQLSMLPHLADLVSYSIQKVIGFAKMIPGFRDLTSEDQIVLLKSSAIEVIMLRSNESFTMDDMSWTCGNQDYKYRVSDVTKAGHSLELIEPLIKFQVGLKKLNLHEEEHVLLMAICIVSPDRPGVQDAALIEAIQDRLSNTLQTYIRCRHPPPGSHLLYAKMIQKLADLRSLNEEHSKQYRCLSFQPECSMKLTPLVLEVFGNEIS
Chain of Aryl hydrocarbon receptor (Homo sapiens) (P35869 whole entry, looked up): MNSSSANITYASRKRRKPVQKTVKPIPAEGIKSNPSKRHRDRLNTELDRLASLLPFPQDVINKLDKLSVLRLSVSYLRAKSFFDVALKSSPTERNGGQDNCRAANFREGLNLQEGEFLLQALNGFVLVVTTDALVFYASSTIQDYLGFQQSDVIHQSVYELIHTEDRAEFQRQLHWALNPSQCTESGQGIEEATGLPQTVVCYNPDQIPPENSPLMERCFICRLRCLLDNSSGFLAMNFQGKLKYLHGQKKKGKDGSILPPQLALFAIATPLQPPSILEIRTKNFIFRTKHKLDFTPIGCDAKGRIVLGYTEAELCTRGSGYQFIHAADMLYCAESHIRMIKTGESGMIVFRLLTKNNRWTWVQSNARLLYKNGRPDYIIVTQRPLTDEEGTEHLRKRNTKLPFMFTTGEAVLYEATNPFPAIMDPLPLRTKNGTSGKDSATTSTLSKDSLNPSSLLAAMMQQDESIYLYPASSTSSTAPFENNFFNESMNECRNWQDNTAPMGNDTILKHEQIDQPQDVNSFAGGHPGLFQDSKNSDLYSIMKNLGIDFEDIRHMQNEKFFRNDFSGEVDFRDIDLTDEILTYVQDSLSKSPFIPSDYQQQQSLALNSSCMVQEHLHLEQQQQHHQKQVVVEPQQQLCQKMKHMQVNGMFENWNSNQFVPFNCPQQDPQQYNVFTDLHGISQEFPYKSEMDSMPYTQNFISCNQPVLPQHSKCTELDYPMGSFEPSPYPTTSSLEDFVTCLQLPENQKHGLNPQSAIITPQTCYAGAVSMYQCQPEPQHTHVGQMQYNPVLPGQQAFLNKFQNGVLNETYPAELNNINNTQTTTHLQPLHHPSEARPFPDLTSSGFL
Chain of Bile acid receptor (Homo sapiens) (Q96RI1 whole entry, looked up): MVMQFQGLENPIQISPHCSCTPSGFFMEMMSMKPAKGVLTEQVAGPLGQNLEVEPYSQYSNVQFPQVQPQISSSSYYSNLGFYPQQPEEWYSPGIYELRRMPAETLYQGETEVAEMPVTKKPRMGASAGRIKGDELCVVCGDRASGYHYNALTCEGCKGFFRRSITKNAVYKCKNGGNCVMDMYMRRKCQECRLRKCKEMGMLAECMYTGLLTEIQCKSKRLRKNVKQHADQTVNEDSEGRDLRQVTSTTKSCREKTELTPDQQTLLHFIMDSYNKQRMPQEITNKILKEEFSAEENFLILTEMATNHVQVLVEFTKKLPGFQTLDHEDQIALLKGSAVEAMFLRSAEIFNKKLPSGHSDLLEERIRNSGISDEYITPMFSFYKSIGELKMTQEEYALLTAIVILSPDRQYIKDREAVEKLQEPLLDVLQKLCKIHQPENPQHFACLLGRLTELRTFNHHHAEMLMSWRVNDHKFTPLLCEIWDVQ

As for `CC(=O)CCC(C)=O`, the Potency result in assay [1], in assay [2], in [3], in [4], in [5] and in assay [6] was “inactive” throughout. For the same compound, the Potency result in assay [7], in [9], in [11], in [12] and in [13] was “inactive” throughout. Moreover, the outcome in assay [8], in assay [10] and in [14] was inactive.

In the case of `CCOP(O)OCC`, the Potency result in assay [1], in assay [2], in assay [3], in assay [4], in assay [5] and in assay [6] was “inactive” throughout. Besides, the Potency result in assay [7], in assay [15], in assay [9], in assay [11], in assay [16] and in assay [12] was “inactive” throughout. In addition, the Potency result in [13] is “inactive”. In addition, the call in [8], in [10] and in assay [14] was inactive.

Consider `Clc1ccc(C(OCCN2CCCCC2)c2ccccc2)cc1` (centres undefined), for which the Potency entry in assay [1], in assay [2], in assay [3], in assay [4], in assay [17] and in assay [13] was “inactive” in each case. Also, the compound was called inactive in assay [8], in assay [18] and in assay [14].

Turning to `O=C(CBr)c1ccccc1`, the Potency result in assay [1], in [2], in assay [3], in assay [4], in assay [17] and in [7] was “inactive” throughout. Moreover, the Potency entry in assay [9], in assay [11], in assay [16], in assay [19], in [12] and in assay [13] was “inactive” throughout. In addition, the compound was classed as inactive in assay [10] and in assay [20].

In the case of `CC(Cl)Cl`, the Potency result in assay [1], in assay [2], in assay [3], in assay [4], in assay [5] and in assay [7] was “inactive” each time. Also, the Potency entry in assay [15], in assay [9], in assay [11], in assay [16], in assay [19] and in [12] was “inactive” in each case. The Potency result in [13] is “inactive”. Also, the outcome in [8], in assay [10], in [20], in [18] and in assay [14] was inactive.

Take `NS(=O)(=O)C(F)(F)C(F)(F)C(F)(F)C(F)(F)C(F)(F)C(F)(F)C(F)(F)C(F)(F)F`: the Potency result in assay [1], in assay [2], in assay [3], in [4] and in assay [11] was “inactive” in each case. The Potency in assay [5] is 43.6 µM (active); in assay [7], 68.6 µM (active); in assay [15] it was 49 µM (active); in assay [12] it was 54.9 µM (active); in [13], 27.5 µM (active).

With `COCC(C)N(C(=O)CCl)c1c(C)csc1C` (centres undefined), the Potency result in assay [1], in assay [2], in [3], in assay [4], in assay [5] and in [15] was “inactive” in each case. For the same compound, the Potency entry in assay [19], in assay [12] and in assay [13] was “inactive” each time. Further, the Potency in [6] is 4.33 µM (active). Also, the compound was called inactive in [8] and in assay [20].

Consider `N#CCc1ccccc1`, for which the Potency entry in assay [1], in assay [2], in assay [3], in assay [4], in assay [17] and in assay [7] was “inactive” each time. In addition, the Potency result in assay [15], in [9], in assay [11], in [16], in assay [12] and in assay [13] was “inactive” each time. For the same compound, the result in [10], in [18] and in assay [14] was inactive.

On to `CC(C)(OO)c1ccccc1`, for which the Potency result in assay [1], in assay [2], in assay [3], in assay [4], in [17] and in [11] was “inactive” throughout. The Potency entry in assay [16], in [19], in assay [12] and in assay [13] was “inactive” throughout. Further, the values for the Potency in [7] and in [15] were 61.1 µM (active) and 49 µM (active), respectively. Besides, the result in assay [10], in [20] and in [18] was inactive.

Regarding `C=CC(=O)OCC(C)C`, the Potency result in assay [1], in [2], in [3], in assay [4], in assay [5] and in assay [6] was “inactive” throughout. Besides, the Potency entry in assay [7], in assay [15], in assay [9], in assay [11], in [16] and in assay [12] was “inactive” throughout. Besides, the Potency result in assay [13] is “inactive”. The outcome in [10], in [18] and in assay [14] was inactive.
